Data as given in PubChem BioAssay (EPA / NIEHS).
Results filed as inconclusive are left out. A structure can be active in one record and inactive in another. Activity calls are given as the source filed them. How the source made its calls, unless noted: active means hit-call score of the fitted dose curve at least 0.9, where 1 is the maximum; inactive means score below 0.9.

Key:
[1] = ATG_TCF_b_cat_CIS: Attagene CIS-FACTORIAL HepG2 Assay for human T-Cell-Factor with beta-catenin (TCF/b-cat) (AID 2282965); details: HepG2 TCF/beta-catenin cis-reporter transcription, actives raise or lower the signal
Method in brief: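 HepG2 cells transiently transfected with cis-promoter-driven multiplexed reporter units; reporter mRNA measured 24 h after dosing by RT-PCR, FAM labelling, HpaI digestion and capillary electrophoresis. Bidirectional fitting relative to DMSO baseline.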

[2] = ATG_TAL_CIS: Attagene CIS-FACTORIAL HepG2 Assay for human TAL Basal Promoter (AID 2282966); details: HepG2 Attagene cis-factorial TAL promoter reporter; actives raise or lower the signal;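 further: background control endpoint measuring basal TAL promoter reporter mRNA not a specific factor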
Method in brief: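 RT-PCR plus capillary electrophoresis quantifies reporter mRNA induction in transiently transfected HepG2 cells after 24 h chemical treatment. DMSO serves as negative control and baseline for bidirectional fitting.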

[3] = ATG_TGFb_CIS: Attagene CIS-FACTORIAL HepG2 Assay for human Transforming Growth Factor (TGF) (AID 2282967); details: HepG2 Attagene CIS TGFb reporter, mRNA transcription; actives raise or lower the signal
Method in brief: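 Transient MRTU transfection of HepG2 (FuGene 6). Dose 24 h. TriZol RNA, oligo(dT) RT, PCR, 6-FAM primer extension, HpaI cut, CE. Bidirectional fit, DMSO = baseline.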

[4] = molecular target: Nuclear receptor subfamily 1 group I member 3 (Homo sapiens) (UniProt Q14994); assay: ATG_CAR_TRANS: Attagene TRANS-FACTORIAL HepG2 Assay for human Constitutive Androstane Receptor (CAR) (AID 2282969; active means hit-call score of the fitted dose curve at least 0.9, where 1 is the maximum;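 further: activators raise reporter mRNA above DMSO so AC50 marks induction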); details: HepG2 Attagene TRANS-FACTORIAL CAR reporter
Method in brief: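 HepG2 cells transiently transfected with GAL4-UAS reporter units; TRANS format reads activity of exogenous chimeric NR-Gal4 protein. After 24 h dosing, reporter mRNA quantified by RT-PCR, 6-FAM labelling and capillary electrophoresis; gain of signal fitted against DMSO.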

[5] = molecular target: X-box-binding protein 1 (Homo sapiens) (UniProt P17861); assay: ATG_Xbp1_CIS: Attagene CIS-FACTORIAL HepG2 Assay for human X-box Binding Protein 1 (XBP1) (AID 2282972); details: HepG2 XBP1 cis-element reporter, Attagene multiplex; actives raise or lower the signal
Method in brief: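 HepG2 cells transiently transfected with multiple cis-element reporter units report endogenous TF activity; 24 h exposure, then reporter mRNA measured by RT-PCR, 6-FAM labelling, HpaI digestion and capillary electrophoresis. Bidirectional fitting versus DMSO.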

[6] = ATG_VDRE_CIS: Attagene CIS-FACTORIAL HepG2 Assay for human Vitamin D Receptor Element (VDRE) (AID 2282968); details: HepG2 VDRE cis-reporter transcription, actives raise or lower the signal
Method in brief: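 Transiently transfected HepG2 cells carrying cis-regulated reporter transcription units were exposed for 24 h. Reporter mRNA was measured by RT-PCR with fluorescent labelling and capillary electrophoresis, and fitted in both directions against DMSO.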

[7] = molecular target: Estrogen receptor (Homo sapiens) (UniProt P03372); assay: ATG_ERa_TRANS: Attagene TRANS-FACTORIAL HepG2 Assay for human Estrogen Receptor alpha (ERa) (AID 2282970; active means hit-call score of the fitted dose curve at least 0.9, where 1 is the maximum); details: HepG2 Attagene TRANS ERa GAL4 reporter, mRNA
Method in brief: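 Cells: HepG2, transiently transfected. Construct: GAL4-UAS reporter units regulated by exogenous NR-Gal4 chimeras. Time: 24 h. Detection: reporter mRNA by RT-PCR, capillary electrophoresis, fluorescence. Baseline: DMSO, upward fitting.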

[8] = molecular target: Steroid hormone receptor ERR1 (Homo sapiens) (UniProt P11474); assay: ATG_ERRa_TRANS: Attagene TRANS-FACTORIAL HepG2 Assay for human Estrogen-Related Receptor alpha (ERRa) (AID 2282971; active means hit-call score of the fitted dose curve at least 0.9, where 1 is the maximum); details: HepG2 Attagene TRANS reporter, ERRa transactivation
Method in brief: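 Reporter transcripts from ERRa-Gal4 chimera activity measured in transiently transfected human HepG2 cells 24 hours after dosing, using RT-PCR with 6-FAM primer extension, HpaI digestion and capillary electrophoresis; DMSO is baseline.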

[9] = molecular target: Androgen receptor (Homo sapiens) (UniProt P10275); assay: ATG_AR_TRANS: Attagene TRANS-FACTORIAL HepG2 Assay for human Androgen Receptor (AR) (AID 2282973; active means hit-call score of the fitted dose curve at least 0.9, where 1 is the maximum); details: HepG2 Attagene TRANS-FACTORIAL AR reporter transcription
Method in brief: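 Transcriptional activity of an exogenous AR–Gal4 fusion read as GAL4-UAS reporter transcript levels in transfected human HepG2 cells after 24 h dosing. Detection via RT-PCR, 6-FAM labelling, HpaI digest and capillary electrophoresis; increase over DMSO baseline.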

[10] = ATG_M_19_TRANS: Attagene TRANS-FACTORIAL HepG2 Assay for M19 Transcription Factor (Internal Marker) (AID 2282974; active means hit-call score of the fitted dose curve at least 0.9, where 1 is the maximum); details: HepG2 Attagene TRANS-FACTORIAL M19 internal marker reporter
Method in brief: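 Transfected HepG2 (GAL4-UAS MRTUs), 24 h compound, TriZol RNA, DNase-treated RT, reporter PCR, FAM label, HpaI digest, CE fluorescence; gain vs DMSO.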

Measured: AC50

Chain of Estrogen receptor (Homo sapiens) (P03372 whole entry, looked up, the tested form may be a part): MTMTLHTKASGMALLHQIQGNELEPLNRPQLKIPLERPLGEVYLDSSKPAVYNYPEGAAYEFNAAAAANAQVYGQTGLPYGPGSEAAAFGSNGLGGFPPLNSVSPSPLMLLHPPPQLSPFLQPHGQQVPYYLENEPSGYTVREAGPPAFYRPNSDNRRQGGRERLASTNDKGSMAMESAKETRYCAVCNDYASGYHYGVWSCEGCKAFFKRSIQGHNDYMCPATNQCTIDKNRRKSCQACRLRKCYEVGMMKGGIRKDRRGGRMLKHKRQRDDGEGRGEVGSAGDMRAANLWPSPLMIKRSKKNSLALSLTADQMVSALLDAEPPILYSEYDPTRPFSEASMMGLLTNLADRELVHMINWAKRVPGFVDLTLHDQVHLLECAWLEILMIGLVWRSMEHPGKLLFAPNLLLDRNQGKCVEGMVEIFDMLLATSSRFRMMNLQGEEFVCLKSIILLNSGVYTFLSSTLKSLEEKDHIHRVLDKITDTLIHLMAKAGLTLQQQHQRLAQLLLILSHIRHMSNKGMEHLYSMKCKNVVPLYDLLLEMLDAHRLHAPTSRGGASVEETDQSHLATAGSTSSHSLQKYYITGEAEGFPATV
Chain of Nuclear receptor subfamily 1 group I member 3 (Homo sapiens) (Q14994 whole entry, looked up, the tested form may be a part): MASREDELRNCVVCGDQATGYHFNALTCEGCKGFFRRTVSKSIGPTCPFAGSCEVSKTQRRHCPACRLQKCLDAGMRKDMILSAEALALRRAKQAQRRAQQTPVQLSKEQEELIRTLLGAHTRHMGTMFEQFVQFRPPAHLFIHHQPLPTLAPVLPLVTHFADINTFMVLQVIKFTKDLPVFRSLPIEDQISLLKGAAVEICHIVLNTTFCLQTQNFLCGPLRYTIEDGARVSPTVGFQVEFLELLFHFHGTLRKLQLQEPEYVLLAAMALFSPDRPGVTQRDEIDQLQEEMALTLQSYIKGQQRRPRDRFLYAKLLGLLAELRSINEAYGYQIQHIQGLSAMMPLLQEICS
Chain of Steroid hormone receptor ERR1 (Homo sapiens) (P11474 whole entry, looked up, the tested form may be a part): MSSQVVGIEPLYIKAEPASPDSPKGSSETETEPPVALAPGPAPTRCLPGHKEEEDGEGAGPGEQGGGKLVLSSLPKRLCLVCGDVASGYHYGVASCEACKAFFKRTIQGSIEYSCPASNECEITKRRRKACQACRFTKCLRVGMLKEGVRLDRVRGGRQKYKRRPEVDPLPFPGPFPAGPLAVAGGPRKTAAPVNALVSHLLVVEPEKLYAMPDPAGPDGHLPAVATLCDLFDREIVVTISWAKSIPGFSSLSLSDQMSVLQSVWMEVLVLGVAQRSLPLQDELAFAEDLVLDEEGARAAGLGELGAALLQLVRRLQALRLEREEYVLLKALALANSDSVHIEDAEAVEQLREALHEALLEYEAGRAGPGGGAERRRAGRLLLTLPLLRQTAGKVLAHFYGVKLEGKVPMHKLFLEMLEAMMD
Chain of X-box-binding protein 1 (Homo sapiens) (P17861 whole entry, looked up): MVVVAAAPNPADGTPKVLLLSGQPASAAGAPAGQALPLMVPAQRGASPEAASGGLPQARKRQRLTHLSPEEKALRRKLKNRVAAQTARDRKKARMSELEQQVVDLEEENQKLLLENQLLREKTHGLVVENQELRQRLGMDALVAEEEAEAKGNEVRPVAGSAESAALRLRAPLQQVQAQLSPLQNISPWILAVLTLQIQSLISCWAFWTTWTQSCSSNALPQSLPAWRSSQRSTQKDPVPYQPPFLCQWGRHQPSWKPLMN
Chain of Androgen receptor (Homo sapiens) (P10275 whole entry, looked up, the tested form may be a part): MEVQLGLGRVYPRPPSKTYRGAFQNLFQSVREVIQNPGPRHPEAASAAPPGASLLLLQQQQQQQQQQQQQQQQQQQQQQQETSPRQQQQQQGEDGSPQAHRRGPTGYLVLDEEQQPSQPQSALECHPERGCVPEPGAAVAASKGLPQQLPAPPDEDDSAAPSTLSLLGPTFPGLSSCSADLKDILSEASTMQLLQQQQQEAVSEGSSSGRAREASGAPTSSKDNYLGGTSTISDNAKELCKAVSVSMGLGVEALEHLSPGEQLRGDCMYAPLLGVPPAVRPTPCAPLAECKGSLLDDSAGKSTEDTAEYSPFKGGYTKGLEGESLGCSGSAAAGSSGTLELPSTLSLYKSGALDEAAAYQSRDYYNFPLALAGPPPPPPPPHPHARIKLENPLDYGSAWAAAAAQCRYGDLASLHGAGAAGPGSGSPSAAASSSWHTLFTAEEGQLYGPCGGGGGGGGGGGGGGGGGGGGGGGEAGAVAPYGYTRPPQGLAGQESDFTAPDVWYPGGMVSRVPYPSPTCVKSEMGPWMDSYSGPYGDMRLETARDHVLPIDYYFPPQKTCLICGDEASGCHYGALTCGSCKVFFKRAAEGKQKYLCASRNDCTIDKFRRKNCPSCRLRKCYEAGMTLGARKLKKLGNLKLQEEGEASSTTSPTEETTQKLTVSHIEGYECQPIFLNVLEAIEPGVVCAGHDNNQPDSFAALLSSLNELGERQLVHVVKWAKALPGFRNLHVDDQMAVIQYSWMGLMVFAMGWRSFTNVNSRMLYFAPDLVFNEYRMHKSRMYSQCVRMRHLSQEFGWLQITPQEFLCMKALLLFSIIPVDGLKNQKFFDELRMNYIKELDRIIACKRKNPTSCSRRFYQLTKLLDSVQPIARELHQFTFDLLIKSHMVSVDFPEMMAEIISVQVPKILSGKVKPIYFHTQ

COC(=O)c1ccccc1S(=O)(=O)NC(=O)N(C)c1nc(C)nc(OC)n1
inactive: [1] | [2] | [3] | [4] | [5]

COC(=O)c1ccccc1CS(=O)(=O)NC(=O)Nc1nc(OC)cc(OC)n1
not listed: [3] | [9] | [10]
inactive: all other assays above

CCOC1Oc2ccc(OS(C)(=O)=O)cc2C1(C)C (stereo unspecified)
active: [6] 25.7 µM | [7] 25.4 µM
not listed: [3] | [8]
inactive: all other assays above

CN1CSC(=S)N(C)C1
inactive: [1] | [2] | [4] | [8]
active: [6] 78.3 µM | [5] 50 µM

CC(C)(C)C(O)/C(=C\c1ccc(Cl)cc1Cl)n1cncn1 (stereo unspecified)
not listed: [3] | [8] | [9]
inactive: all other assays above

CCOc1nc(NC)nc(NC(=O)NS(=O)(=O)c2ccccc2C(=O)OC)n1
not listed: [3] | [7] | [9]
inactive: all other assays above

COP(=S)(OC)Oc1ccc([N+](=O)[O-])cc1
not listed: [3] | [8] | [9]
inactive: all other assays above

O=C(O)CCCOc1ccc(Cl)cc1Cl
not listed: [3] | [7] | [8]
inactive: all other assays above

O=C(O)COc1ccc(Cl)cc1Cl
inactive: [1] | [2] | [6] | [5] | [10]

CC1(c2ccc(Oc3ccccc3)cc2)OC(=O)N(Nc2ccccc2)C1=O (stereo unspecified)
active: [6] 2.16 µM
not listed: [3] | [4] | [9]
inactive: all other assays above

CCc1ccc(C(=O)NN(C(=O)c2cc(C)cc(C)c2)C(C)(C)C)cc1
inactive: [1] | [2] | [7] | [8] | [5]
active: [6] 9.51 µM

O=C(NC(=O)c1c(F)cccc1F)Nc1ccc(OC(F)(F)C(F)OC(F)(F)F)c(Cl)c1 (stereo unspecified)
inactive: [1] | [2] | [6] | [7] | [5]

COC(=O)c1ccccc1S(=O)(=O)NC(=O)Nc1nc(C)nc(OC)n1
inactive: [1] | [2] | [6] | [5] | [10]

O=[N+]([O-])c1c(Cl)c(Cl)c(Cl)c(Cl)c1Cl
inactive: [2] | [4] | [5] | [10]
active: [1] 29 µM | [6] 50 µM | [7] 50 µM

[2H]C1([2H])[n+]2ccccc2-c2cccc[n+]2C1([2H])[2H]
inactive: [1] | [2] | [6] | [5] | [10]

CC(C)OC(=O)Nc1cccc(Cl)c1
inactive: [1] | [2] | [7] | [8] | [5]
active: [6] 50 µM

Cc1[nH]c(=O)n(C(C)(C)C)c(=O)c1Cl
active: [5] 27.4 µM
not listed: [3] | [6] | [8]
inactive: all other assays above

O=S(=O)(O)C(F)(F)C(F)(F)C(F)(F)C(F)(F)C(F)(F)C(F)(F)C(F)(F)C(F)(F)F
active: [10] 100 µM
inactive: [1] | [2] | [6] | [8] | [5] | [10]

N#Cc1c(Cl)c(Cl)c(Cl)c(C#N)c1Cl
active: [6] 0.267 µM
not listed: [3] | [8] | [9]
inactive: all other assays above

CCS(=O)(=O)c1cccnc1S(=O)(=O)NC(=O)Nc1nc(OC)cc(OC)n1
inactive: [1] | [2] | [6] | [4] | [8] | [5]

COP(=O)(OC)OC=C(Cl)Cl
inactive: [1] | [2] | [7]
active: [5] 25.1 µM

CCN(CC)C(=O)SCc1ccc(Cl)cc1
inactive: [1] | [2] | [8] | [5] | [10]
active: [6] 24.8 µM | [7] 32.4 µM

CCC(C)Nc1c([N+](=O)[O-])cc(C(C)(C)C)cc1[N+](=O)[O-] (stereo unspecified)
inactive: [1] | [2] | [5] | [10]
active: [6] 19.2 µM | [7] 12.4 µM

C#CCN1C(=O)COc2cc(F)c(N3C(=O)C4=C(CCCC4)C3=O)cc21
not listed: [3] | [8]
inactive: all other assays above

CNC(=O)/C=C(\C)OP(=O)(OC)OC
inactive: [1] | [2] | [6] | [4] | [7] | [5]

CCCN(CCOc1c(Cl)cc(Cl)cc1Cl)C(=O)n1ccnc1
active: [5] 19.5 µM
inactive: [1] | [2] | [4] | [8] | [5] | [10]

CCC(C)(NC(=O)c1cc(Cl)c(C)c(Cl)c1)C(=O)CCl (stereo unspecified)
not listed: [3] | [6] | [9]
inactive: all other assays above

O=C1c2ccccc2C(=O)N1SC(Cl)(Cl)Cl
not listed: [3] | [8] | [9]
inactive: all other assays above

O=S1OCC2C(CO1)C1(Cl)C(Cl)=C(Cl)C2(Cl)C1(Cl)Cl (stereo unspecified)
active: [7] 2.04 µM
not listed: [3] | [8] | [9]
inactive: all other assays above
